Several values for one entry are separate records, joined by “and”; a condition that tells them apart may be missing. Identical values can stand only once. A number with no mark means an inactive call. Records with an inconclusive call do not appear. Where a call stands in place of a potency, no number is given. Activity calls are given as the source filed them. Unless noted, the call rests on the fitted dose curve; in most records, active means well fitted curve in the direction sought with a large enough effect in the repeat runs; inconclusive means weak or mixed curves; inactive means no such curve, though single readings can be large; an effect the other way counts as inactive or inconclusive.
Key:
[1] = qHTS assay to identify small molecule antagonists of the estrogen receptor alpha (ER-alpha) signaling pathway using the BG1 cell line in the presence of 0.1 nM 17-beta-estradiol - cell viability counter screen (AID 1259241); further: nearly all actives have a fitted effect of over 40% in size; further: potency means the concentration at half of the fitted maximal effect
Procedure, shortened: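 Measures cytotoxicity alongside the ER-alpha antagonist readout: VM7Luc4E2 cells, charcoal-stripped serum, 0.1 nM 17beta-estradiol final, 22 hr compound incubation at 37C, CellTiter-Fluor fluorescence.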

[2] = qHTS assay to identify small molecule antagonists of the androgen receptor (AR) signaling pathway using the MDA cell line in the presence of 0.5 nM R1881 - cell viability counter screen (AID 1259242); further: nearly all actives have a fitted effect of over 45% in size; further: potency means the concentration at half of the fitted maximal effect
Procedure, shortened: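 Live-cell protease activity was measured by CellTiter-Fluor fluorescence after 30 min. Before that, MDA-kb2 MMTV-luciferase cells had 16 hr at 37C without CO2, exposed to test compounds and 0.5 nM R1881 final.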

[3] = molecular target: Estrogen receptor (Homo sapiens) (UniProt P03372); experiment: qHTS assay to identify small molecule antagonists of the estrogen receptor alpha (ER-alpha) signaling pathway using the BG1 cell line in the presence of 0.1 nM 17-beta-estradiol (AID 1259244); further: nearly all actives have a fitted effect of over 50% in size; further: potency means the concentration at half of the fitted maximal effect
Procedure, shortened: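 Luciferase luminescence (ONE-Glo, 30 min at room temperature) was read after 22 hr at 37C exposure to compounds plus 17beta-estradiol at 0.1 nM final. Cells were VM7Luc4E2 with endogenous ER-alpha and an ERE-driven luciferase, pre-cultured 5 days in hormone-depleted medium.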

[4] = qHTS assay to identify small molecule phospholipidosis (PLD) inducers (AID 1259344; active means well fitted curve in the direction sought with a large enough effect; an effect the other way counts as inactive or inconclusive)
Procedure, shortened: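 Image-based: LipidTOX Red pit count/intensity per well and per cell; HepG2, 24 h compound at 37 C, PFA fixation, Hoechst counterstain.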

[5] = qHTS assay to identify small molecule HDAC inhibitors (AID 1259364); further: nearly all actives have a fitted effect of over 45% in size; further: potency means the concentration at half of the fitted maximal effect
Procedure, shortened: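 Luminescence read after 30 min room-temperature HDAC-Glo incubation measures cellular class I/II HDAC activity. Compounds were applied for 2 hr at 37 C to HCT-116 wild-type cells seeded the day before.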

[6] = qHTS assay to identify small molecule HDAC inhibitors - cell viability counter screen (AID 1259365); further: series mostly up to about 92 µM; nearly all actives have a fitted effect of over 50% in size
Procedure, shortened: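 Following a 2hr exposure of overnight-plated wild-type HCT-116 cells to DMSO-delivered compounds, CellTiter-Glo was added and luminescence recorded after 30min at room temperature.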

[7] = qHTS assay to identify small molecule antagonists of the sonic hedgehog signaling (Shh) pathway - cell viability counter screen (AID 1259367); further: nearly all actives have a fitted effect of over 55% in size; further: potency means the concentration at half of the fitted maximal effect
Procedure, shortened: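 Tox21 library chemicals were tested on a Gli1-Luc NIH/3T3 clone (2,000 cells/well) stimulated by conditioned medium; viability was quantified as fluorescence from CellTiter-Fluor reagent added at 23 hr.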

[8] = qHTS assay to identify small molecule agonists of the sonic hedgehog signaling (Shh) pathway (AID 1259368; calls by dose curve;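 further: NIH/3T3-derived 3T3Gli1-Luc cells carrying a stable Gli1-driven firefly luciferase reporter; series mostly up to about 92 µM; nearly all actives have a fitted effect of over 15% in size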)
Procedure, shortened: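 Luminescence was read after 30 min at room temperature with luciferase reagent. Before that, 3T3Gli1-Luc cells (NIH/3T3 clone, stable Gli1-Luc reporter; 2,000/well) were exposed to compounds for 24 hr at 37C, 5% CO2, compounds being added 4 hr post-plating.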

[9] = qHTS assay to identify small molecule antagonists of the sonic hedgehog signaling (Shh) pathway (AID 1259369; calls by dose curve; further: nearly all actives have a fitted effect of over 45% in size; further: potency means the concentration at half of the fitted maximal effect)
Procedure, shortened: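 Antagonist mode: compound added to 3T3 Gli1-Luc cells followed by conditioned-medium stimulation, 24 h at 37 C, 5% CO2. Inhibition taken as loss of Gli1-driven luciferase luminescence.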

[10] = qHTS assay to identify small molecule agonists of the estrogen receptor beta (ER-beta) signaling pathway - cell viability counter screen (AID 1259380); further: nearly all actives have a fitted effect of over 30% in size; further: potency means the concentration at half of the fitted maximal effect
Procedure, shortened: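 Cell viability counter screen: CellTiter-Glo luminescence (30 min, room temperature) measured in the same wells as the beta-lactamase readout, after 16 hr compound exposure at 37C of ER-beta-bla HEK293T cells in 2% charcoal-stripped FBS medium.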

[11] = molecular target: Estrogen receptor (Homo sapiens) (UniProt P03372); experiment: qHTS assay to identify small molecule agonists of the estrogen receptor alpha (ER-alpha) signaling pathway in the presence of an antagonist (AID 1259383; calls by dose curve; further: top concentration of the series differs between compounds; nearly all actives have a fitted effect of over 15% in size)
Procedure, shortened: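 Agonist-mode confirmation run in the presence of 10.0nM (final) ICI-182,780 antagonist. The reporter was ERE-driven luciferase in VM7Luc4E2 cells, grown in charcoal-stripped serum. Cells were exposed to 15-concentration compound series for 22hr, then ONE-Glo luminescence was read.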

[12] = molecular target: Thyrotropin receptor (Homo sapiens) (UniProt P16473); experiment: qHTS assay to identify small molecule antagonists of the thyroid stimulating hormone receptor (TSHR) signaling pathway (AID 1259385; calls by dose curve; further: nearly all actives have a fitted effect of over 20% in size)
Procedure, shortened: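 TSHR-HEK293 cells (800/well) plated 18 h, then compounds with Ro20-1724 and TSH at 1.5 ng/mL final, 30 min at room temperature. cAMP quantified by HTRF (cAMP-d2/anti-cAMP-cryptate, 1 h); 15 concentrations in triplicate.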

[13] = molecular target: Estrogen receptor beta (Homo sapiens) (UniProt Q92731); experiment: qHTS assay to identify small molecule agonists of the estrogen receptor beta (ER-beta) signaling pathway (AID 1259377; active means well fitted activation curve with a large enough effect in the signal ratio in the repeat runs, not every such curve was filed as active; the % refers to the signal ratio)
Procedure, shortened: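 In HEK293T cells bearing a UAS-beta-lactamase reporter under ER-beta control, DMSO-delivered compounds were incubated for 16 hr at 37C. Activity was detected as fluorescence 2 hours after LiveBLAzer B/G FRET substrate addition.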

[14] = molecular target: Estrogen receptor beta (Homo sapiens) (UniProt Q92731); experiment: qHTS assay to identify small molecule antagonists of the estrogen receptor beta (ER-beta) signaling pathway (AID 1259378; active means well fitted inhibition curve with a large enough effect in the signal ratio in the repeat runs, not every such curve was filed as active; the % refers to the signal ratio; further: potency means the concentration at half of the fitted maximal effect)
Procedure, shortened: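 ER-beta-UAS-bla HEK293T cells in 2% charcoal-stripped FBS medium treated with compound plus 1nM final 17-beta-estradiol for 16 hr at 37C. Beta-lactamase reporter read by FRET substrate fluorescence after 2 hours at room temperature.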

[15] = qHTS assay to identify small molecule agonists of the androgen receptor (AR) signaling pathway in the presence of an antagonist - cell viability counter screen (AID 1259379); further: nearly all actives have a fitted effect of over 25% in size; further: potency means the concentration at half of the fitted maximal effect
Procedure, shortened: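 Cytotoxicity counter-screen run in the same wells as the nilutamide-challenged (3.0 µM final) AR agonist assay in MDA-kb2 cells. Compounds tested at 15 concentrations for 16 h, 37 °C without CO2; CellTiter-Fluor fluorescence read.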

[16] = qHTS assay to identify small molecule antagonists of the estrogen receptor beta (ER-beta) signaling pathway - cell viability counter screen (AID 1259382); further: nearly all actives have a fitted effect of over 55% in size; further: potency means the concentration at half of the fitted maximal effect
Procedure, shortened: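 Cytotoxicity was measured in the same wells by CellTiter-Glo luminescence after 30 min at room temperature. Cells were ER-beta-bla HEK293T in charcoal-stripped serum, given compound together with 1 nM E2 and incubated 16 h at 37C.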

[17] = qHTS assay to identify small molecule agonists or antagonists of the thyroid stimulating hormone receptor (TSHR) signaling pathway - wild type cell line counter screen (AID 1259384; calls by dose curve)
Procedure, shortened: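 Wild-type Hek293 cells, 800/well, 18 h at 37C, then compound with Ro20-1724 for 30 min RT. cAMP by HTRF (cAMP-d2/anti-cAMP cryptate), 1 h RT, fluorescence read. 15 concentrations, triplicates.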

[18] = qHTS assay to identify small molecule agonists of the sonic hedgehog signaling (Shh) pathway - cell viability counter screen (AID 1259366); further: nearly all actives have a fitted effect of over 50% in size; further: potency means the concentration at half of the fitted maximal effect
Procedure, shortened: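 After a 4hr attachment at 37C, NIH/3T3 cells bearing an integrated Gli1-driven luciferase reporter were dosed with compounds. Treatment lasted 24hr, with the final hour including CellTiter-Fluor for a fluorescence viability measurement.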

[19] = molecular target: Androgen receptor (Homo sapiens) (UniProt P10275); experiment: qHTS assay to identify small molecule agonists of the androgen receptor (AR) signaling pathway in the presence of an antagonist (AID 1259381; calls by dose curve; further: nearly all actives have a fitted effect of over 15% in size)
Procedure, shortened: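 Agonist-mode confirmation run against 3.0 uM final nilutamide: compounds titrated at 15 concentrations onto MDA-kb2 MMTV-luciferase reporter cells. Luminescence measured with ONE-Glo following 16 hr incubation, 37C, 0% CO2.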

Estrogen receptor (Homo sapiens), sequence (P03372 whole entry, looked up): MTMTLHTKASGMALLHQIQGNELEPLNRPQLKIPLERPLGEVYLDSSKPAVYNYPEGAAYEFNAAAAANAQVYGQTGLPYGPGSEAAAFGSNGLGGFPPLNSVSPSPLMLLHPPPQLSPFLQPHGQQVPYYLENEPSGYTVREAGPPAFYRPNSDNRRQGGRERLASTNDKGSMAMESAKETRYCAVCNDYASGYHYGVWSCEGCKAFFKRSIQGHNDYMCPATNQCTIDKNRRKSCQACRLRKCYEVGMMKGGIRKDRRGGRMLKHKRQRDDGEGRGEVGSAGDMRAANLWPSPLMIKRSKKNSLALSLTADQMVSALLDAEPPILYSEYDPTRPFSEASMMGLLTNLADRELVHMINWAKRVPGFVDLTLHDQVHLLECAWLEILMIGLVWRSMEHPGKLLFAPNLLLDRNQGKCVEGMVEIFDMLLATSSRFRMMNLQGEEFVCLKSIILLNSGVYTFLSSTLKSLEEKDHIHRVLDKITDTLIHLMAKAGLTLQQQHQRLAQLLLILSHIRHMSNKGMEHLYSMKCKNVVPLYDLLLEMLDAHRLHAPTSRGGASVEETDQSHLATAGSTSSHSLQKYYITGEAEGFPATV
Estrogen receptor beta (Homo sapiens), sequence (Q92731 whole entry, looked up): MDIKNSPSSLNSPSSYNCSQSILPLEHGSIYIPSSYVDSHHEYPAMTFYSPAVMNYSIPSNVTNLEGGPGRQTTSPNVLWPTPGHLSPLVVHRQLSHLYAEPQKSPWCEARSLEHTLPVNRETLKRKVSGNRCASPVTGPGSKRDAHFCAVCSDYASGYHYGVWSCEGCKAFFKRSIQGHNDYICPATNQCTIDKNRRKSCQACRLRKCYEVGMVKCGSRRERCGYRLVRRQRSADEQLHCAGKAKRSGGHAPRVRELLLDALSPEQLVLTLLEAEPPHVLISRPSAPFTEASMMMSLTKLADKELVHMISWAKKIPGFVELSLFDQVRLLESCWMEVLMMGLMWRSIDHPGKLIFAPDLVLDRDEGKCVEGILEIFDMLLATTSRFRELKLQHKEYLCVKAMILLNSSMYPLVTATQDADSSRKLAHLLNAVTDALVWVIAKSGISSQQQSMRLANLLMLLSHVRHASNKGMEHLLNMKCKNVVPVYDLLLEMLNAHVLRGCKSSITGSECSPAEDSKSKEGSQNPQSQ
Thyrotropin receptor (Homo sapiens), sequence (P16473 whole entry, looked up): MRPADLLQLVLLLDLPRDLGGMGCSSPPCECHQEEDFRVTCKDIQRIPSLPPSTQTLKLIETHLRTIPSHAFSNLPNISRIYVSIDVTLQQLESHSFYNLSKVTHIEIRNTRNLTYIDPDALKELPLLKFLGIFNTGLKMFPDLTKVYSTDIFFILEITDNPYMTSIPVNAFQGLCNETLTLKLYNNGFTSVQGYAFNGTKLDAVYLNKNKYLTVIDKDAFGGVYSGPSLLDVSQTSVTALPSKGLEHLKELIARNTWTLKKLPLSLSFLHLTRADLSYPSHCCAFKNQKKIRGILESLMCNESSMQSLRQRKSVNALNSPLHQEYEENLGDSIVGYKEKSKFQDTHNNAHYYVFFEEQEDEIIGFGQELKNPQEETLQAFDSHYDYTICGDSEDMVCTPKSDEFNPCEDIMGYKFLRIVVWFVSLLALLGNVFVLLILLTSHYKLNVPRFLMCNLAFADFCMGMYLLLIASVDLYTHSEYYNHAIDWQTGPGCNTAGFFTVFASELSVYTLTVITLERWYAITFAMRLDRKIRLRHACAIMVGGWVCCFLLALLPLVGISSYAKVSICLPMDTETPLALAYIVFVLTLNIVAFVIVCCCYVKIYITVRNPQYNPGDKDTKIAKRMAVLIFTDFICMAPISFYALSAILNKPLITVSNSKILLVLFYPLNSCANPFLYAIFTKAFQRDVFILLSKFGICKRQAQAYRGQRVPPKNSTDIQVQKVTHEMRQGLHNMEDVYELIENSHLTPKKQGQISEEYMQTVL
Androgen receptor (Homo sapiens), sequence (P10275 whole entry, looked up): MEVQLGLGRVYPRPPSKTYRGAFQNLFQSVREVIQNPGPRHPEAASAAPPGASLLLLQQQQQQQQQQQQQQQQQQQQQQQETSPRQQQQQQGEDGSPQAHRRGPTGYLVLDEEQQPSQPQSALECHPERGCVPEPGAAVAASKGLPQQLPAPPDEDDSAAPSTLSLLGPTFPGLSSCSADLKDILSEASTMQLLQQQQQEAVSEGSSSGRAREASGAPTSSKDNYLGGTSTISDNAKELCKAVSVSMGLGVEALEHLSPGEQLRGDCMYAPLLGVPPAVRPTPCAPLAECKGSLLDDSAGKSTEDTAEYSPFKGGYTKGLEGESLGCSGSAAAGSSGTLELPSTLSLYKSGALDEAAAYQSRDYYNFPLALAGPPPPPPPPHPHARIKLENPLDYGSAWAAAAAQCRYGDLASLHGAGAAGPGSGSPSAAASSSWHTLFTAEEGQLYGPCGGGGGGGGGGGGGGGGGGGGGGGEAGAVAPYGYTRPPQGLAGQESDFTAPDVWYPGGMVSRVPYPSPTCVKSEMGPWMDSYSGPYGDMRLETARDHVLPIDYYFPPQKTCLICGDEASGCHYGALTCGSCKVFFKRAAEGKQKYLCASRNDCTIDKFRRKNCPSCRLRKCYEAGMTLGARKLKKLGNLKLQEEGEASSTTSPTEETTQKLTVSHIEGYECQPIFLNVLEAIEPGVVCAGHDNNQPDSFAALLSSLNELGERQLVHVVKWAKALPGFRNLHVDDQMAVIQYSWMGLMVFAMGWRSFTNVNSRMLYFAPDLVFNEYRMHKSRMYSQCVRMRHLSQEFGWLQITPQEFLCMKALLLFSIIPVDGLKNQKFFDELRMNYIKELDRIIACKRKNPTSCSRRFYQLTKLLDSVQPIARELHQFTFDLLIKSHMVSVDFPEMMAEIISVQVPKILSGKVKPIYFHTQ

Row | SMILES | Potency [1] | Potency [2] | Potency [3] | Potency [4] | Potency [5] | Potency [6] | Potency [7] | Potency [8] | Potency [9] | Potency [10] | Potency [11] | Potency [12] | Potency [13] | Potency [14] | Potency [15] | Potency [16] | outcome [17] | Potency [18] | Potency [19] | PLD induction [4]
1 | Nc1c2ccccc2nc2ccccc12 | inactive | inactive | inactive | inactive | inactive | inactive | inactive | inactive | inactive | 2.14 µM (active) and 3.35 µM (active) | inactive | inactive | – | – | – | – | – | – | – | –
2 | Cc1onc(-c2ccccc2Cl)c1C(=O)N[C@@H]1C(=O)N2[C@@H]1SC(C)(C)[C@@H]2C(=O)O | inactive | inactive | inactive | inactive | inactive | inactive | inactive | inactive | inactive | inactive | inactive | inactive | inactive | inactive | inactive | inactive | inactive | – | – | –
3 | CCc1cc(Cc2cc(CC)c(N)c(CC)c2)cc(CC)c1N | inactive | inactive | 54.5 µM (active) | – | inactive | inactive | inactive | inactive | 30.6 µM (active) | 27.3 µM (active) | inactive | inactive | inactive | – | – | – | inactive | inactive | – | –
4 | CC(C)(C)NC(=O)[C@@H]1C[C@@H]2CCCC[C@@H]2CN1C[C@@H](O)[C@H](Cc1ccccc1)NC(=O)[C@H](CC(N)=O)NC(=O)c1ccc2ccccc2n1 | 27.7 µM (active) | 61.9 µM (active) | 61.9 µM (active) | inactive | inactive | inactive | 13.9 µM (active) | inactive | 24.7 µM (active) | 55.2 µM (active) | inactive | inactive | – | 17.5 µM (active) | 61.9 µM (active) | 61.9 µM (active) | inactive | 9.82 µM (active) | – | –
5 | O=C(N/N=C/c1ccccc1O)c1ccncc1 | inactive | inactive | 9.44 µM (active) | inactive | 23.7 µM (active) | inactive | inactive | inactive | 0.473 µM (active) | – | inactive | inactive | inactive | 2.11 µM (active) | inactive | inactive | inactive | – | – | –
6 | CCc1oc2ccccc2c1C(=O)c1cc(Br)c(O)c(Br)c1 | inactive | inactive | – | inactive | inactive | inactive | inactive | inactive | inactive | – | – | inactive | – | – | inactive | inactive | inactive | inactive | inactive | –
7 | CCOC(=O)O[C@]1(C(=O)OCCl)CC[C@H]2[C@@H]3CCC4=CC(=O)C=C[C@]4(C)[C@H]3[C@@H](O)C[C@@]21C | inactive | inactive | – | inactive | inactive | inactive | inactive | inactive | – | 26.6 µM (active) | – | inactive | inactive | inactive | inactive | inactive | inactive | inactive | – | –
8 | O=c1c(-c2ccccc2)c1-c1ccccc1 | inactive | inactive | – | inactive | inactive | inactive | 11.9 µM (active) | inactive | 5.96 µM (active) | inactive | inactive | inactive | – | 10.6 µM (active) | – | inactive | inactive | 13.3 µM (active) | – | –
9 | CN(C)[C@@H]1C(=O)C(C(N)=O)=C(O)[C@@]2(O)C(=O)C3=C(O)c4c(O)ccc(Cl)c4[C@@H](O)[C@H]3C[C@@H]12 | inactive | inactive | – | inactive | inactive | inactive | inactive | inactive | inactive | inactive | – | inactive | inactive | – | inactive | inactive | inactive | – | – | –
10 | CSc1cnc(C)cn1 | inactive | inactive | inactive | – | inactive | inactive | inactive | inactive | inactive | inactive | inactive | inactive | inactive | inactive | inactive | inactive | inactive | – | – | –
11 | CN(C)[C@@H]1C(=O)C(C(N)=O)=C(O)[C@@]2(O)C(=O)C3=C(O)c4c(O)cccc4C[C@H]3C[C@@H]12 | inactive | inactive | inactive | – | inactive | inactive | inactive | inactive | inactive | inactive | inactive | inactive | – | – | inactive | inactive | inactive | – | – | –
12 | Nc1ccccc1O | 53.8 µM (active) | inactive | 30.2 µM (active) | – | – | inactive | 19.1 µM (active) | inactive | 6.77 µM (active) | – | inactive | inactive | – | – | – | inactive | inactive | 24 µM (active) | – | –
13 | CCOC(=O)/C=C(C)/C=C/C=C(C)/C=C/c1c(C)cc(OC)c(C)c1C | inactive | inactive | – | inactive | inactive | inactive | inactive | inactive | inactive | inactive | inactive | inactive | – | – | inactive | – | inactive | inactive | – | –
14 | NC(=O)CC[C@@H]1NC(=O)[C@H](Cc2ccccc2)NC(=O)[C@H](Cc2ccc(O)cc2)NC(=O)CCSSC[C@@H](C(=O)N2CCC[C@H]2C(=O)N[C@@H](CCCN=C(N)N)C(=O)NCC(N)=O)NC(=O)[C@H](CC(N)=O)NC1=O | inactive | inactive | – | inactive | inactive | inactive | inactive | inactive | – | inactive | – | inactive | – | – | inactive | inactive | inactive | inactive | – | –
15 | CC(=O)S[C@@H]1CC2=CC(=O)CC[C@]2(C)[C@H]2CC[C@@]3(C)[C@@H](CC[C@@]34CCC(=O)O4)[C@H]12 | inactive | inactive | – | – | inactive | inactive | inactive | inactive | – | 30.6 µM (active) | inactive | inactive | inactive | – | inactive | – | inactive | – | – | 5.04% [at 1.53 µM]
16 | O=C(O)c1c(Cl)cccc1Cl | inactive | inactive | – | – | inactive | inactive | inactive | inactive | inactive | inactive | – | inactive | inactive | inactive | inactive | inactive | inactive | inactive | – | –

Reference: PubChem BioAssay (Tox21)
